From PubChem BioAssay AID1986 (Sanford-Burnham Center for Chemical Genomics, 2009) come the findings set out here.

Among all 290,000 compounds or so, about 890 (0.31%) were called active. Rule as the data show it: active = inhibition mostly above about 52% (no sharp cut-off); inactive = mostly below about 76%. For the sample, actives were picked, then their nearest neighbours and some compounds at random.

The test can be described thus: cell-free HIV fusion peptide-binding blockers – biochemical, uHTS, fluorescence dequenching, primary screen (AID 1986). As to conditions: 30 min, stronger effect = higher value.

For the compound `CCOc1ccc(C2C(C(=O)c3ccco3)=C(O)C(=O)N2Cc2cccnc2)cc1` (stereo unspecified), the inhibition (at 20 µM) was 0.5% (inactive). For the compound `COc1ccc(CNCCCC(=O)Nc2c(Cl)ccc(C)c2Cl)cc1OC`, the inhibition (at 20 µM) is -0.3% (inactive).

With `CC1=CC(=C(C#N)c2nc3ccccc3s2)C=C(C)N1c1ccc(F)cc1F`, the inhibition (at 20 µM) was 22.6% (inactive).

Consider `O=C(Cn1cnc2c(nnn2-c2ccccc2)c1=O)NCCc1ccccc1`, for which the inhibition (at 20 µM) was 1.1% (inactive). As for `CSc1nc(=O)n2cccc(C)c2n1`, the inhibition (at 20 µM) is 3.1% (inactive). Consider `COc1ccc(/C=N\NC(=O)c2ccccc2Br)cc1COc1c(F)c(F)cc(F)c1F`, for which, for the setting “at 20 µM”, the inhibition is 0.6% (inactive). Regarding `CC(C)N1CC=C2C(C#N)=C(N)C(C#N)(C#N)C(c3ccccc3)C2C1` (stereo unspecified), under “at 20 µM”, the inhibition is 86.9% (active). In the case of `O=C(/C=C/c1ccco1)Nc1ccccn1`, the inhibition (at 20 µM) was 33.3% (inactive). Still for that read-out and setting: under `CCOc1cc(/C=C2\C(=N)N3N=C(N4CCCCC4)SC3=NC2=O)ccc1OC(=O)c1ccco1` stands 20.5% (inactive); under `COc1ccc(CC(NC(C)=O)C(=O)N2CCN(C(=O)N(C(C)C)C(C)C)CC2)cc1` (stereo unspecified), -0.1% (inactive); under `N#C/C=C(/N)N1CCN(c2ccc(Cl)c(Cl)c2)CC1`, -2.3% (inactive).

Turning to `CCOC(=O)c1cnc2c(ccc3ccccc32)c1NCCN(C)C`, the inhibition (at 20 µM) was -0.1% (inactive).

Consider `CC1(C)Cc2c(sc(NC(=S)NC(=O)c3ccccc3)c2C(=O)O)CO1`, for which the inhibition (at 20 µM) is 2.8% (inactive).

For the compound `O=C(Nc1ccccc1)c1ccccc1NS(=O)(=O)c1ccc(Cl)s1`, the inhibition (at 20 µM) was 28.5% (inactive). Still for that read-out and setting: under `COc1ccc(NC(=S)NNc2ccc(S(=O)(=O)Nc3ccccc3C(=O)O)cc2[N+](=O)[O-])cc1` stands 52.4% (active); under `COCCNC(=O)/C(C#N)=C/c1ccc(N2CCOCC2)o1`, 15.1% (inactive).

As to `CCCCN(C)CCNC(=O)CN1C(=O)CSc2ccc(S(=O)(=O)N3CCOCC3)cc21`, for the setting “at 20 µM”, the inhibition is 1% (inactive). As for `CCCN(CCC)Cc1cc2ccccc2c2c1COC2`, the inhibition (at 20 µM) was 1.9% (inactive). As to `O=C(c1sc2ccccc2c1Cl)N1CCN(CCc2ccccn2)CC1`, the inhibition (at 20 µM) is -0.9% (inactive). Regarding `O=C(/C=C/c1ccco1)c1ccc(NC(=O)C23CC4CC(CC(C4)C2)C3)cc1`, the inhibition (at 20 µM) is 50.7% (active).

Regarding `Cc1ccc(C(=O)O)cc1-c1ccc(/C=C2\SC(=O)N(CC(=O)Nc3ccccc3)C2=O)o1`, the inhibition (at 20 µM) is 59.6% (active). Turning to `CSc1nnc(-c2ccccc2N=Cc2c(C)[nH]n(-c3ccccc3)c2=O)c(=O)[nH]1`, where the note is “at 20 µM”, the inhibition is 6% (inactive). Take `CN(Cc1cc(=O)n2ccsc2n1)Cc1nc2ccccc2c(=O)[nH]1`: the inhibition (at 20 µM) was -1.5% (inactive). `CCCC(=O)n1nc(-c2ccccc2)nc1SC`: the inhibition (at 20 µM) was 3.2% (inactive). On the same count and under the same terms, the value for `Cc1ccc(-c2onc3ccc(C=O)cc23)cc1` was -0.6% (inactive); that for `COc1ccc(N=C2NC(=O)CS2)c([N+](=O)[O-])c1` was -1.1% (inactive). In the case of `O=C(CCCCCN1C(=O)c2ccccc2C1=O)Nc1ccc(C(=O)O)cc1`, the inhibition (at 20 µM) is -1% (inactive). With `COc1ccc(N=Nc2n(C)c3ccccc3[n+]2C)cc1`, the inhibition (at 20 µM) is 79.3% (active).

As for `COc1ccc(O)c(C(=O)c2cnc3nc4ccccc4n3c2)c1`, the inhibition (at 20 µM) was 28.4% (inactive). On to `O=C(CSc1nc(O)cc(=O)[nH]1)N1c2ccccc2Sc2ccccc21`, for which the inhibition (at 20 µM) is 2.6% (inactive).

On to `CN(C)c1ccc(O)c2c1CC1CC3[C@@H](N(C)C)C(=O)C(C(N)=O)=C(O)[C@]3(O)C(=O)C1=C2O` (stereo partly specified), for which the inhibition by setting is: (at 20 µM) 54% (inactive); (measured here: repeat confirmation average inhibition, at 18.6 µM) 4.9%. In the case of `CCn1ncc(Cl)c1C(=O)Nc1cc([N+](=O)[O-])ccc1OC`, under “at 20 µM”, the inhibition is 0.4% (inactive). Consider `O=C1/C(=C/C=C/c2ccco2)SC(=S)N1c1ccc(O)cc1`, for which the inhibition (at 20 µM) was 55.7% (active). As to `COc1ccc(C=C(c2nc3ccccc3s2)c2nc3ccccc3s2)cc1O`, the inhibition (at 20 µM) is 57.6% (active). For `O=C(Cc1cccs1)N/N=C/C=C/c1ccco1`, the inhibition (at 20 µM) was 31.2% (inactive).

The inhibition is the relative decrease from the control value, in per cent.
